# Reference: PubChem BioAssay
# Calls of active or inactive are those of the source.
# How the values were obtained:
# [1] = optical density shifts of acrAB sulA E. coli – strain DRC41, OD650, 48 h, E. coli filamentation inducer project, primary screen (AID 1152); details: higher = more signal, called active from +8 up or from −8 down;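 also: E. coli MC1000 strain DRC41 lacking acrAB efflux pump and sulA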
# [2] = probe aLefty1 binding on compound microarray – biochemical, small-molecule microarray, 635/667 nm fluorescence, primary screen (AID 1153); details: higher = more signal;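 also: score merges spot fluorescence with signal-to-noise ratio from the scanned slide images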
# [3] = plasmodial surface anion channel blockers, osmotic lysis – cell-based, P. falciparum Indochina, OD700, 1 h, primary screen (AID 1154); details: P. falciparum Indochina infected RBC osmotic lysis, higher = more signal, called active from +8 up or from −8 down
# [4] = plasmodial surface anion channel blockers, osmotic lysis – cell-based, P. falciparum Indochina, OD700, 2 h, primary screen (AID 1155);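 also: lysis reports solute entry through the parasite surface anion channel PSAC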; details: P. falciparum Indochina infected erythrocytes, higher = more signal, called active from +8 up or from −8 down
# [5] = changes in parasitized red cell lysis, either direction – P. falciparum Indochina, OD700, 3 h, PSAC antagonist project, primary screen (AID 1156); details: P. falciparum-infected erythrocytes, osmotic lysis, higher = more signal, called active from +8 up or from −8 down
# [6] = plasmodial surface anion channel blockers, osmotic lysis – cell-based, P. falciparum Indochina, OD700, 18 h, primary screen (AID 1157); details: P. falciparum Indochina infected erythrocytes, osmotic lysis OD700, 18 h; higher = more signal, called active from +8 up or from −8 down
# [7] = S6 kinase pathway phospho-S6 level changes – cell-based, A549, cytoblot, luminescence, serum-stimulated, primary screen (AID 1158); details: 5 h, higher = more signal;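 also: serum-stimulated A549 lung adenocarcinoma cells; signal is phosphorylated S6 detected by cytoblot immunostaining with HRP secondary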
# [8] = molecular target: NADPH oxidase 2 (Homo sapiens) (UniProt P04839); test: compounds shifting NOX2 Amplex Red fluorescence – cell-based, HEK293-NOX2, PMA-stimulated, NOX inhibitor project, primary screen (AID 1159); details: 45 min, higher = more signal, called active from +8 up or from −8 down; also: test concentration not given here
# Sequence of NADPH oxidase 2 (Homo sapiens) (P04839 whole entry, looked up): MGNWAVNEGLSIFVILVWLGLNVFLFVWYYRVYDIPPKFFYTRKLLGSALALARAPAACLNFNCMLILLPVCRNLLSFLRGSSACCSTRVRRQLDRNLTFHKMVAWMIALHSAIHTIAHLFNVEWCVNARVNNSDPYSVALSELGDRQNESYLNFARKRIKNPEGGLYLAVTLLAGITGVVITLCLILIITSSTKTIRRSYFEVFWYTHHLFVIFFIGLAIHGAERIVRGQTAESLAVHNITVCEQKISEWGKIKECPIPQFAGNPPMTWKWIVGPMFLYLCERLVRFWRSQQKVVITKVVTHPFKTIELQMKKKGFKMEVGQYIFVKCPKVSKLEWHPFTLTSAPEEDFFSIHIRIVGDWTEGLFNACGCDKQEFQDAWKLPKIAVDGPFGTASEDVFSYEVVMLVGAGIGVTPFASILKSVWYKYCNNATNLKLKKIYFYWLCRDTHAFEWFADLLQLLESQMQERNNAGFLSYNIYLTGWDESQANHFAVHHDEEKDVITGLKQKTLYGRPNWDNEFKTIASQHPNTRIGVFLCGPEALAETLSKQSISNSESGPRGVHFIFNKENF
# [9] = molecular target: NADPH oxidase 4 (Homo sapiens) (UniProt Q9NPH5); test: compounds shifting NOX4 Amplex Red fluorescence – cell-based, HEK293-NOX4, tetracycline-induced, NOX inhibitor project, primary screen (AID 1160); details: HEK293-NOX4, Amplex Red H2O2 fluorescence, 45 min; higher = more signal, called active from +8 up or from −8 down
# Sequence of NADPH oxidase 4 (Homo sapiens) (Q9NPH5 whole entry, looked up): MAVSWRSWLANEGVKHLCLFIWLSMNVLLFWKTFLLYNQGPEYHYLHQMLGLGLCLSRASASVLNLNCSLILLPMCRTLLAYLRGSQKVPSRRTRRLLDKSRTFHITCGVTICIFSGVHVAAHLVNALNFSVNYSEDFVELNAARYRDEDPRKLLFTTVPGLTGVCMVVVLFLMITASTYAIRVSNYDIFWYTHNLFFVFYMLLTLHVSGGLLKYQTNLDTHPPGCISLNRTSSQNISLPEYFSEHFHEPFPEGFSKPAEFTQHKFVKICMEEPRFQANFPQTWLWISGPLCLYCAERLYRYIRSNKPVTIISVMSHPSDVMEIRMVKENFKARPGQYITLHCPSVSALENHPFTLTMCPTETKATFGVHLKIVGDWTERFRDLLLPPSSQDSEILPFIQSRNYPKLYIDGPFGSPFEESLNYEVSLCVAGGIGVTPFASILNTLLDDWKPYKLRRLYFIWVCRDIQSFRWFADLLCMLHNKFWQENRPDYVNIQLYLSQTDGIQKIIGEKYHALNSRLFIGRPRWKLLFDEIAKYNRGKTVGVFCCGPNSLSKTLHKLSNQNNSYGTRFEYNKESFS
# [10] = molecular target: NADPH oxidase 5 (Homo sapiens) (UniProt Q96PH1); test: compounds shifting NOX5 Amplex Red fluorescence – cell-based, HEK293-NOX5, NOX inhibitor project, primary screen (AID 1161); details: HEK293-NOX5, ionomycin, 45 min, higher = more signal
# Sequence of NADPH oxidase 5 (Homo sapiens) (Q96PH1 whole entry, looked up): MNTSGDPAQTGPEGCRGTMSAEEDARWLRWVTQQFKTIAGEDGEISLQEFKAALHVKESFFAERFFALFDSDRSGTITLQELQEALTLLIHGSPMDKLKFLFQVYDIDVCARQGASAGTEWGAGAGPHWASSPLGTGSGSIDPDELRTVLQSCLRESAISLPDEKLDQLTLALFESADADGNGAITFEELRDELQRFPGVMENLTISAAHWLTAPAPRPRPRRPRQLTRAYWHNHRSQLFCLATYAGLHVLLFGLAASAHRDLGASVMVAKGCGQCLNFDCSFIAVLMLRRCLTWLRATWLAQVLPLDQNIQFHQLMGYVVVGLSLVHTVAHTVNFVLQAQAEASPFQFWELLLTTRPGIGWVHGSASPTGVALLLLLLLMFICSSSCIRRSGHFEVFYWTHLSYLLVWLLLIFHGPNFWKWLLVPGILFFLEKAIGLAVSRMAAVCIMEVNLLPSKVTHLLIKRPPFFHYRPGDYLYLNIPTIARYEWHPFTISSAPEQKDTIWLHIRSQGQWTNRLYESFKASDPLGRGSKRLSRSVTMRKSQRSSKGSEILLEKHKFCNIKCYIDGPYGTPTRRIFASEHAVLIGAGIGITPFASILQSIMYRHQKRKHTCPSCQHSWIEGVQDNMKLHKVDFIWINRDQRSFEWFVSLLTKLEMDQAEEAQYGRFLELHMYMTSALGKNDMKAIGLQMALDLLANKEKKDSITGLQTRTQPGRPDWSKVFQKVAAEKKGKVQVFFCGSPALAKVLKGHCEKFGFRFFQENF
# [11] = compound effects on lung adenocarcinoma cell viability – A549, calcein-AM fluorescence, 48 h, basal, profiling panel (AID 1162); details: higher = more signal; also: test concentration not given here
# [12] = compound effects on differentiated 3T3-L1 adipocyte viability – cell-based, 3T3-L1 adipocytes, calcein-AM fluorescence, 48 h, basal, profiling panel (AID 1163); details: 3T3-L1 adipocytes viability, higher = more signal; also: test concentration not given here
# [13] = compound effects on hepatocellular carcinoma cell viability – HepG2, calcein-AM fluorescence, 48 h, basal, profiling panel (AID 1164); details: higher = more signal; also: test concentration not given here
# [14] = compound effects on multiple myeloma cell viability – MM1S, calcein-AM fluorescence, 48 h, basal, profiling panel (AID 1165); details: higher = more signal;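 also: viability of MM1S multiple myeloma cells under basal unstimulated conditions; test concentration not given here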
# [15] = calcein-AM signal in unstimulated myeloma cells – cell-based, calcein-AM fluorescence, 48 h, PK04 Diversity Set, profiling panel (AID 1166); details: RPMI8226 myeloma viability, higher = more signal;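 also: cells grown under basal conditions without added stimulus; test concentration not given here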
# [16] = JC-1 mitochondrial signal, unstimulated HepG2 cells – cell-based, JC-1 fluorescence, 24 h, 100 nL compound, profiling panel (AID 1167); details: HepG2 mitochondrial potential, higher = more signal; also: test concentration not given here
# [17] = JC-1 mitochondrial signal, unstimulated adipocytes – cell-based, JC-1 fluorescence, 3T3-L1 adipocytes, 24 h, 100 nL compound, profiling panel (AID 1168); details: JC-1 mitochondrial fluorescence, higher = more signal, called active from +8 up or from −8 down; also: test concentration not given here
# [18] = JC-1 mitochondrial signal, unstimulated myeloma cells – cell-based, JC-1 fluorescence, RPMI8226, 24 h, 100 nL compound, profiling panel (AID 1169); details: JC-1 mitochondrial potential fluorescence, higher = more signal; also: test concentration not given here
# [19] = JC-1 mitochondrial signal, unstimulated MM1S myeloma – cell-based, JC-1 fluorescence, 24 h, 100 nL compound, profiling panel (AID 1170); details: MM1S mitochondrial potential, higher = more signal; also: test concentration not given here
# [20] = resazurin metabolic signal in A549 cells – cell-based, resazurin fluorescence, 24 h, PK04 Diversity Set, profiling panel (AID 1171); details: A549 viability, higher = more signal, called active from +8 up or from −8 down; also: test concentration not given here
SMILES,z-score [1],composite z-score [2],z-score [3],z-score [4],z-score [5],z-score [6],z-score [7],z-score [8],z-score [9],z-score [10],z-score [11],z-score [12],z-score [13],z-score [14],z-score [15],z-score [16],z-score [17],z-score [18],z-score [19],z-score [20]
CC(C)C[C@@H]1NC(=O)[C@H]2C[C@@H](C(=O)NCCCCCNC(=O)CS)[C@@H](c3cccc(OCCO)c3)N2C1=O,-0.586 (inactive),-0.0511,2.59 (inactive),0.505 (inactive),-0.47 (inactive),0.327 (inactive),-0.592,2.16 (inactive),1.21 (inactive),0.93,0.546,-0.206,-0.158,-1.11,-0.768,-0.0747,-0.362 (inactive),0.565,0.975,0.276 (inactive)
CC(C)(C)N1CC=CC23O[C@@H]4C=CCOC(=O)[C@@H]4[C@H]2C(=O)N(CCCCCO)[C@@H]3C1=O (stereo not given in full),-0.197 (inactive),-0.0094,0.987 (inactive),0.624 (inactive),1.47 (inactive),0.453 (inactive),-0.301,1.27 (inactive),0.436 (inactive),1.52,-0.52,0.468,-0.542,-0.341,0.606,-0.667,-0.173 (inactive),0.828,0.388,-1.08 (inactive)
O=C1O[C@@H](c2ccccc2)[C@@H](c2ccccc2)N2[C@@H](c3ccc(O)cc3)[C@]3(C(=O)Nc4ccc(C#CC5=CCCCC5)cc43)[C@@H](C(=O)O)[C@H]12,4.17 (inactive),0.112,-2.7 (inactive),-2.38 (inactive),-9.62 (active),-3.16 (inactive),3.05,0.896 (inactive),-2.76 (inactive),-1.01,1.09,0.369,1.2,-0.294,-0.412,-0.956,0.619 (inactive),-0.177,1.04,1.86 (inactive)
COCCOC(=O)N1C(=O)[C@@]2(c3ccccc31)[C@H](C(=O)Nc1nc3ccccc3s1)[C@H]1C(=O)O[C@H](c3ccccc3)[C@H](c3ccccc3)N1[C@@H]2c1ccc(OCCO)cc1,0.258 (inactive),0.258,4.45 (inactive),1.76 (inactive),0.505 (inactive),1.63 (inactive),0.44,-0.207 (inactive),0.842 (inactive),2.22,-0.257,1.73,-1.23,-2.13,-1.62,-3.14,1.68 (inactive),-0.806,-1.57,0.18 (inactive)
COCCOC(=O)N1C(=O)[C@@]2(c3cc(C#CCNC(N)=O)ccc31)[C@H](c1ccc(OCCO)cc1)N1[C@H](c3ccccc3)[C@H](c3ccccc3)OC(=O)[C@H]1[C@@H]2C(=O)N1CCc2cc(OC)c(OC)cc2C1,0.506 (inactive),0.308,3.71 (inactive),1.89 (inactive),0.523 (inactive),1.15 (inactive),0.307,1.89 (inactive),1.09 (inactive),0.284,1.24,0.427,0.34,0.451,-0.172,-1.04,1.65 (inactive),-0.489,-1.32,-0.189 (inactive)
CC(C)C(=C=CC[C@H](O)c1cccc(OCCO)c1)C[C@H](O)COCc1ccccc1,0.142 (inactive),0.0455,12.8 (active),2.04 (inactive),0.367 (inactive),0.627 (inactive),-0.145,-1.77 (inactive),-0.716 (inactive),-2.13,-0.0353,-0.27,-0.0485,0.0675,-0.524,-0.42,-0.711 (inactive),0.259,-0.615,1.25 (inactive)
CCN(CC)c1ccc(N2CC=CC34O[C@@H]5C=CCCOC(=O)C5[C@H]3C(=O)N(CCCCCO)[C@@H]4C2=O)cc1 (stereo not given in full),2.82 (inactive),0.0391,2 (inactive),-0.0803 (inactive),1.11 (inactive),0.352 (inactive),-0.195,-0.11 (inactive),0.604 (inactive),0.895,1.69,0.132,1.08,1.39,-0.0513,1.65,1.27 (inactive),0.589,0.84,1.62 (inactive)
CC(=O)NCCCC[C@@H]1NC(=O)[C@@H]2C[C@H](C(=O)NCCCCCCNC(=O)CS)[C@H](c3ccc(O)cc3)N2C1=O,-0.644 (inactive),0.0494,3.73 (inactive),0.2 (inactive),-1.8 (inactive),0.0805 (inactive),-0.0593,0.897 (inactive),-0.173 (inactive),-0.697,-0.503,-0.683,0.366,0.0337,-0.66,-0.638,-0.744 (inactive),-0.0931,-0.795,-0.363 (inactive)
Cc1cc(C)c(C(O)C2C=CC3C(=O)N(C)C(=O)C3N2Nc2ccccc2)c(C)c1 (stereo not given),-1.52 (inactive),1.5,0.277 (inactive),0.519 (inactive),-0.168 (inactive),1.03 (inactive),-0.858,-0.802 (inactive),-3.6 (inactive),-1.96,-1.02,-0.904,-0.798,-0.305,-0.681,-1.73,-1 (inactive),-0.207,0.434,-0.551 (inactive)
